This is an account of results in article PMC7862700, “An all-to-all approach to the identification of sequence-specific readers for epigenetic DNA modifications on cytosine”.

Common to all, as to experiment: DAPPL (digital affinity profiling via proximity ligation, sequencing); 10 mM Tris-HCl pH 7.5, 50 mM NaCl, 1 mM DTT, 4% glycerol, room temperature, 30 min; GST-TFs on glutathione beads, 16-mer random dsDNA library, 0.1% formaldehyde crosslink after washing; high values mean tight binding
What all share (conditions): protein: recombinant; tags: N-terminal GST; dsDNA, one strand shown

One experiment addresses T1, ELK1 (Homo sapiens, UniProt P19419 1-428).
T1 sequence: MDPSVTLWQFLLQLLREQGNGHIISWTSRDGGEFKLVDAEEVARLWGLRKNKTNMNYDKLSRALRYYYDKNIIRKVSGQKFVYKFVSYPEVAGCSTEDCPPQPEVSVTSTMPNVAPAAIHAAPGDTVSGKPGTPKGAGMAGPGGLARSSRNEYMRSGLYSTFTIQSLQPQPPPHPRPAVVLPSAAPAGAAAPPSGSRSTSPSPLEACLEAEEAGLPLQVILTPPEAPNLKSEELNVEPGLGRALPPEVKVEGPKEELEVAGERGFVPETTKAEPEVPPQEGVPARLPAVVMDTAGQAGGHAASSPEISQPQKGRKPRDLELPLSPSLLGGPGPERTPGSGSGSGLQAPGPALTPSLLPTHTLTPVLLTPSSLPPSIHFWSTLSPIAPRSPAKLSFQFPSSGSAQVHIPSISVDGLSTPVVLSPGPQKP
The method, boiled down: (§1)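 Binding signal is given per hexamer as its read frequency for a factor divided by its frequency in the tag-only sample. GST-fused human transcription factors were expressed in yeast, captured on glutathione beads, barcoded with DNA and pooled with that sample, then incubated with 200 nmole of a 16-mer random double-stranded DNA library in Tris/NaCl/DTT/glycerol buffer for 30 min at room temperature. The pools were then washed, crosslinked, proximity-ligated, amplified by PCR and sequenced on an Illumina NextSeq500.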

For the next experiment, the target named is T2, GABPA (Homo sapiens, UniProt Q06546 1-454).
T2 sequence: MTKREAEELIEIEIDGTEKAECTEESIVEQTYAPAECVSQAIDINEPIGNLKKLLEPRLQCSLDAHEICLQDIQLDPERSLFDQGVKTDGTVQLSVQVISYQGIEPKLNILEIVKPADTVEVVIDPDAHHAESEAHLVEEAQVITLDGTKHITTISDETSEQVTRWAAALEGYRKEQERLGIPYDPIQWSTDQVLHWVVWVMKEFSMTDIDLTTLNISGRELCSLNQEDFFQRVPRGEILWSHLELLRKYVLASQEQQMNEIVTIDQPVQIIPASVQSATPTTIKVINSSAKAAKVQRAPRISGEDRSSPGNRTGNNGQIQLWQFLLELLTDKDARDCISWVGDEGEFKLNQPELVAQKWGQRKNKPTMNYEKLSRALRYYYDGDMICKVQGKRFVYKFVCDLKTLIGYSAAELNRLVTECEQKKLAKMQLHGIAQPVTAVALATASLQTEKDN
The method, boiled down: as §1

Another experiment deals with ELF1 (Homo sapiens, UniProt P32519 1-619). The method, boiled down: as §1
Chain of ELF1 (P32519 whole entry): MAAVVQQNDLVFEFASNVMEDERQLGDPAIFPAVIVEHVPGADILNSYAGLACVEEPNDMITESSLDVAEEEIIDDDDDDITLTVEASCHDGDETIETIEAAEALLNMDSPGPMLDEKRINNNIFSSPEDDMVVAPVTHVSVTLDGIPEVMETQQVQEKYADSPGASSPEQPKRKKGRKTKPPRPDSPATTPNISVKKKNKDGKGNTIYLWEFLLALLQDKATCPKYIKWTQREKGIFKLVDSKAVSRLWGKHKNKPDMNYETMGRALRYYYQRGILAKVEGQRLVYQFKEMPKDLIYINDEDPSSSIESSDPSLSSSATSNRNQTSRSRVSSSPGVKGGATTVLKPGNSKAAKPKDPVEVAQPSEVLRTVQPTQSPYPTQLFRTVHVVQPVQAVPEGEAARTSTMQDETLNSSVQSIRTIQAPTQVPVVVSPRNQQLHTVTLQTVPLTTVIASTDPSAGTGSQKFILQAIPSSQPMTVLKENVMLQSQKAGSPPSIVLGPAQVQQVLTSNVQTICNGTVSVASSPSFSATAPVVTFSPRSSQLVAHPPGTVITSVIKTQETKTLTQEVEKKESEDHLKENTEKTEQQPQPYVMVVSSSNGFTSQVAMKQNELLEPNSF
Another experiment addresses T3, EHF (Homo sapiens, UniProt Q9NZC4 1-300).
T3 sequence: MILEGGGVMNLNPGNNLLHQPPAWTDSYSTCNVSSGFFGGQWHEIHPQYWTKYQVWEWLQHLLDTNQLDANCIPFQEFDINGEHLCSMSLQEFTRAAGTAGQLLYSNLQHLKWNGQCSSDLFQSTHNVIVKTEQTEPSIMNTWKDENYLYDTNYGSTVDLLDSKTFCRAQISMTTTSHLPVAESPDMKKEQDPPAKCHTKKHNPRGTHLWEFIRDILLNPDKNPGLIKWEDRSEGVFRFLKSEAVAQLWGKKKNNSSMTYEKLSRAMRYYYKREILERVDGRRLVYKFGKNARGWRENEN
In outline:
as §1

Another experiment concerns the target T4, ELK3 (Homo sapiens, UniProt P41970 1-407).
T4 sequence: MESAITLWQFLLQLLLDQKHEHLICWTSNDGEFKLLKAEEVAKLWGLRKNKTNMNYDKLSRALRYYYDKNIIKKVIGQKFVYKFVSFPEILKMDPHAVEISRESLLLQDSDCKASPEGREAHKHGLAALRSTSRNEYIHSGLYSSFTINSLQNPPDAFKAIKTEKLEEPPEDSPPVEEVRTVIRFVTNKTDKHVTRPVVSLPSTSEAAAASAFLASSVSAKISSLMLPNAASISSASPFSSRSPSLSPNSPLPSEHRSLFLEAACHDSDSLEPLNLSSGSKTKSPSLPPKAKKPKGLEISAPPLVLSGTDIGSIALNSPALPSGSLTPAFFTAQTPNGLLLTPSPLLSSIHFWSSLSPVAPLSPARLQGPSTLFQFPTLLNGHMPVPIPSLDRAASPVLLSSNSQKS
The method, boiled down: as §1

The next experiment addresses T5, FEV (Homo sapiens, UniProt Q99581 1-238).
T5 sequence: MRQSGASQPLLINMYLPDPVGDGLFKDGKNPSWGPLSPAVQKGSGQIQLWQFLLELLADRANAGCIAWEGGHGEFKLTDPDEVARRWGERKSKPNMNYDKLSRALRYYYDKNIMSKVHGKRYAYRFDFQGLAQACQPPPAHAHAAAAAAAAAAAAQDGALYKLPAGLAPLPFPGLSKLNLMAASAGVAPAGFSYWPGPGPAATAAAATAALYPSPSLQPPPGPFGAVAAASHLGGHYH
In outline:
as §1

In the next experiment the target is T6, SPIC (Homo sapiens, UniProt Q8N5J4 1-248).
T6 sequence: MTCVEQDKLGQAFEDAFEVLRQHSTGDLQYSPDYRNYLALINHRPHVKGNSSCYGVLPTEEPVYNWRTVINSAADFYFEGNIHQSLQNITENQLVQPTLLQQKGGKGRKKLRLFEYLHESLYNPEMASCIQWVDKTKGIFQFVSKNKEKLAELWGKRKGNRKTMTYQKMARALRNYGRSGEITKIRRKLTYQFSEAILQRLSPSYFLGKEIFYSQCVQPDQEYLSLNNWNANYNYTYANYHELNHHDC
In outline: as §1

For the next experiment, the target named is ELF4 (Homo sapiens, UniProt Q99607 1-663). In outline:
as §1

The target in a further experiment is T7, ELK4 (Homo sapiens, UniProt P28324-2 1-405).
T7 sequence: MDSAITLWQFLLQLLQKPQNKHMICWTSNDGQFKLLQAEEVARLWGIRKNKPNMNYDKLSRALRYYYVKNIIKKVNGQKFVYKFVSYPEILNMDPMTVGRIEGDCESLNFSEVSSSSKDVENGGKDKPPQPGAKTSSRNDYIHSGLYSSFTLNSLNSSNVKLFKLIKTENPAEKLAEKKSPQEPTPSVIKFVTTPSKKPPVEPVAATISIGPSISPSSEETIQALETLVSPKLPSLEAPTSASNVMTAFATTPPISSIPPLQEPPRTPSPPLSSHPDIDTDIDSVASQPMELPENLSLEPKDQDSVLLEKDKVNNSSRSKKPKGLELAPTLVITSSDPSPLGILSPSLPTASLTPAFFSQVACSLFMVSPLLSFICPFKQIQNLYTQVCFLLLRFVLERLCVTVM
In outline: as §1

Another experiment concerns the target T8, ETV2 (Homo sapiens, UniProt O00321 1-342).
T8 sequence: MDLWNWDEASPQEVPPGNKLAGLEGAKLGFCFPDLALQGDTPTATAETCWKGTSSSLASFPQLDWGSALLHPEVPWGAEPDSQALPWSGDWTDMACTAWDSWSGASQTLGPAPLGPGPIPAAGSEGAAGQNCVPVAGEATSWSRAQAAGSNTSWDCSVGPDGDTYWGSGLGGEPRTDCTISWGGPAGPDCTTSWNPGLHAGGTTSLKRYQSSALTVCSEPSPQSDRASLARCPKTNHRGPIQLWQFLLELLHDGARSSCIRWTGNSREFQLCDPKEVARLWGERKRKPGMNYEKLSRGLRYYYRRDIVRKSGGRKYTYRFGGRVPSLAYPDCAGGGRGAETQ
In outline: as §1

A further experiment addresses T9, ETV3L (Homo sapiens, UniProt Q6ZN32 1-361).
T9 sequence: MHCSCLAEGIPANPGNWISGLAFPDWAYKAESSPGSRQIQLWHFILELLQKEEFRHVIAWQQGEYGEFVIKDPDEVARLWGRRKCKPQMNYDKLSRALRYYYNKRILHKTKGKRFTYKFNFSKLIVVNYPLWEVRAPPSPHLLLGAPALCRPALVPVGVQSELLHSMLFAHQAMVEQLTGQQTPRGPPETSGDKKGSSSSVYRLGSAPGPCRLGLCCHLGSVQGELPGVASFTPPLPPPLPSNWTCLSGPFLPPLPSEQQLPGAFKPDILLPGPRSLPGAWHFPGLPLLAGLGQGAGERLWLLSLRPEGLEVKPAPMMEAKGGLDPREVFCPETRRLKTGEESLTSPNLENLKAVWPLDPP
The method, boiled down: as §1

The next experiment deals with T10, SPDEF (Homo sapiens, UniProt O95238 1-335).
T10 sequence: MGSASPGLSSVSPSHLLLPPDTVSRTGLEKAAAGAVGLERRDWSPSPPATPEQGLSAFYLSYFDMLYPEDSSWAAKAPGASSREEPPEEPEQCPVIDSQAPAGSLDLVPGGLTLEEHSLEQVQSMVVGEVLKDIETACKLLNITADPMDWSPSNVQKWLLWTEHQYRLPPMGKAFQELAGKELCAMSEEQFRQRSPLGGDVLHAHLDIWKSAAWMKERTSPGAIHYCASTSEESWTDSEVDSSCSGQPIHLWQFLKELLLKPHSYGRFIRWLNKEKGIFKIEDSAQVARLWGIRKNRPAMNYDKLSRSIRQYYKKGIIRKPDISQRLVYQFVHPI
The method, boiled down: as §1

In a further experiment the target is T11, ETV3 (Homo sapiens, UniProt P41162-2 1-143).
T11 sequence: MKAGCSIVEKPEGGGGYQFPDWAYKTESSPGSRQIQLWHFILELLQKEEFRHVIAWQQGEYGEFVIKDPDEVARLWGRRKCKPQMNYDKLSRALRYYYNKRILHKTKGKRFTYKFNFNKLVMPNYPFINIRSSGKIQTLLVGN
In outline: as §1

Another experiment addresses T12, ELF3 (Homo sapiens, UniProt P78545 1-371).
T12 sequence: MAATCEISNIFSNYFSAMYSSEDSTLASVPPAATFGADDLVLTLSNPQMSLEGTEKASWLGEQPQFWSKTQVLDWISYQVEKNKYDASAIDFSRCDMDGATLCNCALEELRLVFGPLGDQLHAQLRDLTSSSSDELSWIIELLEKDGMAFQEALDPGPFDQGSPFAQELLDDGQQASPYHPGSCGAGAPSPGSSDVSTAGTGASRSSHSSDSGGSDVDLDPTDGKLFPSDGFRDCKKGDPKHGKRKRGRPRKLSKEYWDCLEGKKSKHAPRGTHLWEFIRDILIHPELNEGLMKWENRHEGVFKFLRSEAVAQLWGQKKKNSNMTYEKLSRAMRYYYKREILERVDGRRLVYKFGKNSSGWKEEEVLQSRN
The method, boiled down: as §1

Chain of ELF4 (Q99607 whole entry): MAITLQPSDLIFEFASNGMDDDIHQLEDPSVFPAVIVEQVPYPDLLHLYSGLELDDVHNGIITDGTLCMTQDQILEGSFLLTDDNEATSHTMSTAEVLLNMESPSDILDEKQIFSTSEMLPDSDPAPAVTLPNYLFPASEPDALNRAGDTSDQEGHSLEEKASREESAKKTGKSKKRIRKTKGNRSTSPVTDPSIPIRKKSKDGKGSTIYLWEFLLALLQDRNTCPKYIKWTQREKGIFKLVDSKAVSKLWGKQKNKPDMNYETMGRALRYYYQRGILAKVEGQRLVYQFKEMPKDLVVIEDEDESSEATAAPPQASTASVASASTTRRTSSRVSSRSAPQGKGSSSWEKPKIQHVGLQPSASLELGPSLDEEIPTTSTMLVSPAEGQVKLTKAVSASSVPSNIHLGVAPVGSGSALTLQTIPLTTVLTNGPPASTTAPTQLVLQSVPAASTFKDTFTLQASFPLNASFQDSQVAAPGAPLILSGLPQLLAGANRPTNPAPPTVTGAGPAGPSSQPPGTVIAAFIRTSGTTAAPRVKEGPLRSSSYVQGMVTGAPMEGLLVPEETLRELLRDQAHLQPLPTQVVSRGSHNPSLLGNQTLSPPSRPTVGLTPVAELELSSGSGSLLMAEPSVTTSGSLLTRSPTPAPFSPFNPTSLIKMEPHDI

Consider ACGCGC, for which the binding signal with ELK1 is 1.12 fold enrichment (6-mer frequency, TF over GST control); with GABPA, 1.07 fold enrichment (6-mer frequency, TF over GST control); with ELF1 it was 1.05 fold enrichment (6-mer frequency, TF over GST control); with EHF it was 1.07 fold enrichment (6-mer frequency, TF over GST control); in the experiment with ELK3, 1.04 fold enrichment (6-mer frequency, TF over GST control); with FEV it was 1.04 fold enrichment (6-mer frequency, TF over GST control). The binding signal was 1.05 fold enrichment (6-mer frequency, TF over GST control) in the experiment with SPIC; 1.06 fold enrichment (6-mer frequency, TF over GST control) in the experiment with ELF4; 1.02 fold enrichment (6-mer frequency, TF over GST control) in the experiment with ELK4; 1.08 fold enrichment (6-mer frequency, TF over GST control) with ETV2; 1.09 fold enrichment (6-mer frequency, TF over GST control) in the experiment with ETV3L; 1.06 fold enrichment (6-mer frequency, TF over GST control) with SPDEF. For the same sequence, in the experiment with ETV3, the binding signal is 1.09 fold enrichment (6-mer frequency, TF over GST control).
Consider AGCAGA, for which the binding signal with SPIC was 1.04 fold enrichment (6-mer frequency, TF over GST control).
Regarding TGGTGA, the binding signal was 1.04 fold enrichment (6-mer frequency, TF over GST control) in the experiment with ELK1; 1.09 fold enrichment (6-mer frequency, TF over GST control) in the experiment with EHF; 1.02 fold enrichment (6-mer frequency, TF over GST control) with SPIC; 1.04 fold enrichment (6-mer frequency, TF over GST control) with ELK4; 1.03 fold enrichment (6-mer frequency, TF over GST control) in the experiment with ELF3.
